Bioassay records (PubChem)
This is one part of a sample in which hits are shown more often than they occur.
Methyltransferases: Primary Screen for Target Class Profiling of Small Molecule Inhibitors of Methyltransferases. purified enzyme, MTase-Glo SAH luminescence; stronger effect = lower value. calls only at 40 µM. 25,000 compounds, 3.9% hits. AID 1745853, 2022; call rule not given here
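Each enzyme was assayed with SAM and its substrate. SAH formation detected by MTase-Glo luminescence; single-point 40 uM screen[…].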
MTase-Glo counter: Counterscreen for Target Class Profiling of Small Molecule Inhibitors of Methyltransferases. shares compounds with Methyltransferases. MTase-Glo coupled enzymes, SAH conversion luminescence, no MTase. Potency, µM (series often up to 57.3 µM), inactives show at the top dose activity change, negative = inhibition, usual class: inhibitors. 180 compounds, 6% hits. AID 1745851, 2022; active = well fitted inhibition curve with a large enough effect; also: potency is read from the fitted curve at half-maximal effect
An asterisk follows results filed as active; i = inactive; ? = inconclusive; + = active, no number; [ ] = another dose, or the depositor's remark. % is scaled to controls: 0 for no effect and ±100 for the full control effect.

SMILES | Methyltransferases | others
CCc1cc(=O)n(CC(=O)NCc2ccc(OC)c(OC)c2)c(-c2ccccc2)n1 | i
Cc1cn(-c2cc(NC(=O)c3ccc(C)c(Nc4nccc(-c5cnccn5)n4)c3)cc(C(F)(F)F)c2)cn1 | i
Nc1nc2ccc(Cl)cc2c2nc(-c3ccco3)nn12 | i
O=[S+]1([O-])NC2(CCN(Cc3ccc(F)cc3)CC2)CNc2ccccc21 | i
COc1cccc(CN2CCCC3(CNc4ccccc4[S+](=O)([O-])N3)C2)c1 (stereo unspecified) | + | MTase-Glo counter=-5%
COc1ccc(C(=O)N(Cc2ccccc2)S(=O)(=O)c2ccc3c(c2)n(C)c(=O)n3C)cc1 | i
O=C(C1CCCCC1)N1CCC(n2cc(-c3nc(-c4ccccc4)no3)nn2)CC1 | i
O=C1CN(Cc2ccccc2Cl)S(=O)(=O)c2ccccc2N1Cc1ccccc1F | i
NCc1ccc(Nc2ncc(F)c(Nc3ccccc3)n2)cc1 | i
COC(=O)c1cc2n(n1)CC(C)(C(=O)NC1CCCC1)N(c1ccc(OC)cc1)C2=O (stereo unspecified) | i
CC1=NOC(C(=O)N2CCCn3nc(C(=O)NCCN(C)C)cc3C2)C1 (stereo unspecified) | i
O=C(Nc1cccc(C(F)(F)F)c1)N[C@H]1CO[C@H]2[C@@H]1OC[C@@H]2n1cc(-c2ccccc2)nn1 | i
Cc1cc(C(=O)Nc2cc(Oc3ccc4nc(NC(=O)C5CC5)cn4n3)ccc2C)n(C)n1 | i
CN1CCC(N2CC[C@H](c3nc4ccc(C(F)(F)F)cc4[nH]3)C2)CC1 | + | MTase-Glo counter=2%[85.7 µM]
CC(C)=CC1C[C@](C)(O)[C@@H]2[C@H]3CCC4[C@@]5(C)CC[C@H](O[C@@H]6OC[C@H](O)[C@H](O[C@@H]7O[C@H](CO[C@@H]8O[C@H](CO)[C@@H](O)[C@H](O)[C@H]8O)[C@@H](O)[C@H](O)[C@H]7O)[C@H]6O[C@@H]6O[C@@H](C)[C@H](O)[C@@H](O)[C@H]6O)C(C)(C)[C@@H]5CC[C@@]4(C)[C@@]34CO[C@@]2(C4)O1 (stereo partly specified) | i
COc1cccc(CSc2nnc3n(Cc4ccccc4)c(=O)c4ccccc4n23)c1 | i
C=C1C(=O)OC2/C=C(\COC(C)=O)CC/C=C(\C=O)CC(OC(=O)CC(C)C)C12 (stereo unspecified) | i
Cc1cccc(CC(=O)N2CCc3c2ccc(-c2cn(C)c4ncnc(N)c24)c3F)n1 | i
C=C1CC[C@@H]2[C@](C)(CO)[C@H](O[C@@H]3O[C@H](CO)[C@@H](O)[C@H](O)[C@H]3O)CC[C@@]2(C)[C@@H]1C/C=C1/C(=O)OC[C@H]1O | i
COc1cccc(CN2CC3(C2)NC(=O)c2ccccc2O3)c1 | i
O=C(c1ccc(C2CCCNC2)cc1)N1CCCN(c2ccc(F)cc2)CC1 (stereo unspecified) | i
COc1ccc(CC(=O)Nc2ccc3ncnc(N4CCCC4)c3c2)c(Cl)c1 | + | MTase-Glo counter=?
CC1(C(=O)NC2CCCCC2)Cn2nc(-c3ccco3)cc2C(=O)N1c1ccc(F)cc1F (stereo unspecified) | i
COc1ccccc1CNC(=O)C1(C)Cn2nc(-c3ccccc3)cc2C(=O)N1Cc1ccccc1F (stereo unspecified) | i
COc1cc2occc2c(O[C@@H]2O[C@H](CO)[C@@H](O)[C@H](O)[C@H]2O)c1CCC(=O)O | i
SMILES | Methyltransferases | others
CCOC(=O)c1ccc(NC(=O)Cn2c(=O)oc3cc(S(=O)(=O)N4CCCC4)ccc32)cc1 | i
N#Cc1cccc(C(=O)Nc2cc(-c3ccccc3)nn2-c2ccccc2)c1 | i
CCCn1c(=O)c2ccc(Cl)cc2n2c(=O)n(Cc3ccc(C)cc3)nc12 | i
COc1ccc(NC(=O)COc2ccc(NC(=O)C3CC3)cn2)cc1 | i
CC(C)Cn1c(=O)c2ccccc2n2c(CCC(=O)Nc3ccccc3)nnc12 | i
Cc1ccc(Cl)cc1NC(=O)Cn1nc2n(CCc3ccccc3)c(=O)c3ccccc3n2c1=O | i
COc1ccnc(-c2nnc3ccc(Nc4cc(OC)c(OC)c(OC)c4)nn23)c1 | + | MTase-Glo counter=-4%[85.7 µM]
CCC(C)NC(=O)c1ccc2c(=O)n(C3CC3)c3nn(CC(=O)Nc4ccc(C)cc4)c(=O)n3c2c1 (stereo unspecified) | i
O=C1C(N2CCN(Cc3ccc[nH]3)CC2)CCN1CCc1ccccc1 (stereo unspecified) | i
COc1ncccc1-c1nccn2c(C3CN(Cc4ccccc4O)C3)ncc12 | + | MTase-Glo counter=2%[85.7 µM]
Cc1ccc(CC(=O)N2CCN(c3cc(C(F)(F)F)ncn3)CC2)cc1 | i
COC1CCN(c2cc(-c3ccsc3)nc3c(C)noc23)CC1 | + | MTase-Glo counter=-5%[85.7 µM]
COc1cccc(CN2CCCC3(CCN(c4cc(C)nc(N)n4)C3)C2)c1OC (stereo unspecified) | + | MTase-Glo counter=-1%
COC[C@H]1C[C@@H](NC(=O)c2c(-c3ccccc3)noc2C)[C@H](O)[C@@H]1O | i
COc1ccc(CN2C(=O)c3cc4ccccc4n3CC2(C)C(=O)NC2CCCC2)cc1OC (stereo unspecified) | i
Cc1cc(CN2C[C@@H](CO)[C@H](NC(=O)C3CCC3)C2)n(C)n1 | i
CC(=O)Nc1cccc(-c2n[nH]c3c2CC(=O)N(CCOc2ccccc2)C3)c1 | i
